The text below walks through data of the supplement of paper PMC12024424.

Where a name gives a salt, the structure may show the parent alone.

This assay relates to Staphylococcus aureus Sa2 (MRSA, cystic fibrosis isolate). The assay can be described thus: growth reduction vs untreated control (viable cell count); higher = stronger antibacterial activity; extreme values may be limits of the assay. The following applies: 0.1 mM; 24 h. The protocol:
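Single-dose screen of the MedChem Express Drug Repurposing Library (0.1 mM, 1% DMSO) against planktonic MRSA S. aureus Sa2 (CF isolate) in TSB in 96-well plates, 37 °C aerobic, 24 h. Assays were run in triplicate and repeated twice.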
`C[S+]([O-])CCCCN=C=S` (stereo not drawn) [Sulforaphane] displayed a growth reduction of 100%.

`O=C(CNC(=O)c1ccc(C2=NOC(c3cc(Cl)cc(C(F)(F)F)c3)(C(F)(F)F)C2)c2ccccc12)NCC(F)(F)F` (stereo not drawn) [Afoxolaner] showed a growth reduction of 98%.

`Fc1ccc(C(OCCN2CCN(CCCc3ccccc3)CC2)c2ccc(F)cc2)cc1` [Vanoxerine (dihydrochloride)] yielded a growth reduction of 99%.

Take `CCNC1=Nc2ccc(Cl)cc2C(C)(c2ccccc2)O1` (stereo not drawn) [Etifoxine]: the growth reduction came out at 100%.

`Cc1cc2c(C(C)C)c(O)c(O)c(C=O)c2c(O)c1-c1c(C)cc2c(C(C)C)c(O)c(O)c(C=O)c2c1O` [(R)-(-)-Gossypol acetic acid] returned a growth reduction of 100%.

For `O=c1c2ccccc2[se]n1-c1ccccc1` [Ebselen], the growth reduction came to 100%.

For the compound `Cc1cc2c(C(C)C)c(O)c(O)c(C=O)c2c(O)c1-c1c(C)cc2c(C(C)C)c(O)c(O)c(C=O)c2c1O` [Gossypol], the growth reduction amounted to 100%.

`CC[C@H](C)C1O[C@]2(C=C[C@@H]1C)C[C@@H]1C[C@@H](C/C=C(\C)[C@@H](O[C@H]3C[C@H](OC)[C@@H](O[C@H]4C[C@H](OC)[C@H](NC)[C@H](C)O4)[C@H](C)O3)[C@@H](C)/C=C/C=C3\CO[C@@H]4[C@H](O)C(C)=C[C@@H](C(=O)O1)[C@]34O)O2` (stereo partly drawn) [Emamectin (Benzoate)]: the growth reduction was 100%.

In turn, `COc1cccc2c1cc([N+](=O)[O-])c1c(C(=O)O)cc3c(c12)OCO3` [Aristolochic acid A] registered a growth reduction of 100%.

With `Cc1cc2c(C(C)C)c(O)c(O)c(C=O)c2c(O)c1-c1c(C)cc2c(C(C)C)c(O)c(O)c(C=O)c2c1O` [Gossypol (acetic acid)], the growth reduction was 100%.

On to `c1ccc2c(c1)Sc1ccccc1N2CC1CN2CCC1CC2` (stereo not drawn) [Mequitazine], for which the growth reduction came to 96%.

For `O=C(O)c1nn(Cc2ccc(Cl)cc2Cl)c2ccccc12` [Lonidamine], the growth reduction came out at 90%.

On to `O=c1[nH]c2ccccc2n1C1CCN(CCCC(c2ccc(F)cc2)c2ccc(F)cc2)CC1` [Pimozide], for which the growth reduction stood at 98%.
